Test results reported in publication PMC4336329 (PLoS ONE, 2015).
The whole screen tested about 310,000 compounds, of which about 2,200 (0.71%) showed an effect of 50% or more. The effect is printed as a negative number. The sample as a whole holds a higher share of strong results than the screen did.

biological target: human ether-à-go-go-related gene (hERG) potassium channel (human, UniProt Q12809); test: primary screen, population patch clamp on CHO cells stably expressing hERG; higher = less effect of the substance
Sequence (Q12809 whole entry, looked up): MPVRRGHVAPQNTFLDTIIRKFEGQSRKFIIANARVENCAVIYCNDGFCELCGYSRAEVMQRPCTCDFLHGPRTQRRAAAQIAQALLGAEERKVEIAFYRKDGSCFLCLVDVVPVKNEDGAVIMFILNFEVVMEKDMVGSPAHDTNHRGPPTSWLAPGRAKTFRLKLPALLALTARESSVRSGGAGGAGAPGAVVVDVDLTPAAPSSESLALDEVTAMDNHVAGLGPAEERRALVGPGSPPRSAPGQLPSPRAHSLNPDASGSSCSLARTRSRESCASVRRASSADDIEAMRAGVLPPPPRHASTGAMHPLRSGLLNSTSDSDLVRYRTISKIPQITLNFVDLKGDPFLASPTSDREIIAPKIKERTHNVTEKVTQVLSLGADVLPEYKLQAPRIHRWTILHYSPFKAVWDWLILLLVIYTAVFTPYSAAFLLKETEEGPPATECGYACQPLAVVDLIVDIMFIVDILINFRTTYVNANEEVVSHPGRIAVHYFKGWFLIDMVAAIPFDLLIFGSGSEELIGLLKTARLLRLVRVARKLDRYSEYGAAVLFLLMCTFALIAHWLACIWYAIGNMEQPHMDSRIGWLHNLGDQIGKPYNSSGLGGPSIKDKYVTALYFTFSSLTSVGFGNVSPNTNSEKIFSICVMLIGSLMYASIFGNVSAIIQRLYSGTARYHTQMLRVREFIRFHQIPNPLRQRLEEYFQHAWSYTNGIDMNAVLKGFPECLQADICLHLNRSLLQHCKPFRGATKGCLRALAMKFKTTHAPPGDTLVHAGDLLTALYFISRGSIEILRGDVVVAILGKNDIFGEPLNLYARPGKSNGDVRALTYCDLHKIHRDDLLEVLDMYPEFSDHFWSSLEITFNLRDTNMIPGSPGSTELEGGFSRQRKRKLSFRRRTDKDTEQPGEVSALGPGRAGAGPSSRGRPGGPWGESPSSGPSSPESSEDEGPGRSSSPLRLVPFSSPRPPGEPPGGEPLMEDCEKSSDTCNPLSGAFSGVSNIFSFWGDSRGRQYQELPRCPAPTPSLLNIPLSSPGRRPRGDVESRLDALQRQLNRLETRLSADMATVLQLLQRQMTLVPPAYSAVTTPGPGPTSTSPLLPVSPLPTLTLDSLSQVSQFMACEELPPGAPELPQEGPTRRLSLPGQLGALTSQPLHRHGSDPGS

Compared with `Nc1nc(/C=C/c2cccnc2)nc(-c2ccccc2O)n1`, `Cc1nc2nc(N)nn2c(C)c1C/C=C/c1ccccc1` is lower in “hERG current change (%, negative = inhibition) at 1uM” value: 10.4% for the first, 2.83% for the second.

First: COc1cccc(COC(=O)C2CCN(S(=O)(=O)c3ccc(Cl)cc3)CC2)c1OC
Second: Cc1ccc(S(=O)(=O)N2CCCC(C(=O)NNCC(=O)Nc3cc(F)ccc3F)C2)cc1 (stereo not shown)
The “hERG current change (%, negative = inhibition) at 1uM” value of the first is higher: 5.7% for the first, -0.56% for the second.

First: CC(=O)c1ccc(S(=O)(=O)N2CCN(c3ccccc3F)CC2)cc1
Second: Cc1cc(S(=O)(=O)N2CCN(c3c(C)cccc3C)CC2)ccc1F
The “hERG current change (%, negative = inhibition) at 1uM” value of the first is higher: 8.26% for the first, -0.574% for the second.

Compared with `Cl.OC(CN1C2=NCCN2c2ccccc21)c1ccc2c(c1)OCO2` (stereo not shown), `Cl.OC(CN1C2=NCCCN2c2ccccc21)c1ccc2c(c1)OCO2` (stereo not shown) is lower in “hERG current change (%, negative = inhibition) at 1uM” value: -27.7% for the first, -68.6% for the second.

Going from `Cl.OC(CN1C2=NCCN2c2ccccc21)c1ccccc1` (stereo not shown) to `Cc1ccc(C(O)CN2C3=NCCN3c3ccccc32)cc1.Cl` (stereo not shown), the “hERG current change (%, negative = inhibition) at 1uM” value falls from -5.32% to -40.9%.

Compared with `Cl.OCCN1C2=NCCCN2c2ccccc21`, `Cl.c1ccc2c(c1)N1CCCN=C1N2CCN1CCCCC1` is lower in “hERG current change (%, negative = inhibition) at 1uM” value: 10.3% for the first, -26.2% for the second.

First: Br.O=C(CN1C2=NCCN2c2ccccc21)c1ccc(Br)s1
Second: Br.O=C(CN1C2=NCCN2c2ccccc21)c1ccc2c(c1)OCO2
The “hERG current change (%, negative = inhibition) at 1uM” value of the first is higher: -0.685% for the first, -42.1% for the second.

Going from `OC(CN1C2=NCCN2c2ccccc21)c1ccc(Br)cc1` (stereo not shown) to `Cl.OC(CN1C2=NCCCN2c2ccccc21)c1ccc(Br)cc1` (stereo not shown), the “hERG current change (%, negative = inhibition) at 1uM” value falls from -63% to -86.2%.

Going from `Cl.OC(CN1C2=NCCCN2c2ccccc21)c1ccc(Cl)cc1` (stereo not shown) to `Cc1ccc(C(O)CN2C3=NCCCN3c3ccccc32)cc1.Cl` (stereo not shown), the “hERG current change (%, negative = inhibition) at 1uM” value rises from -76.2% to -51.4%.

First: Cn1c(=O)n(C)c2cc(NC(=O)CSc3nnc(-c4ccccc4O)n3-c3ccccc3)ccc21
Second: Cn1cccc1Cc1nnc(SCC(=O)N2CCCC2)n1CCc1ccccc1
The “hERG current change (%, negative = inhibition) at 1uM” value of the first is lower: 6.95% for the first, 10.7% for the second.

First: O=C(C1=NN[C@@H]2C(=O)N(c3cccc(F)c3)C(=O)[C@H]12)c1ccc2ccccc2n1
Second: Cc1nnc2ccc(-c3cccc(NC(=O)c4ccc(Cl)nc4)c3)nn12
The “hERG current change (%, negative = inhibition) at 1uM” value of the first is higher: 6.85% for the first, -1.98% for the second.

Going from `CN(C)CCCN(C(=O)c1ccc(Br)s1)c1nc2cc3c(cc2s1)OCO3.Cl` to `O=C(N/N=C/c1cc2c(cc1[N+](=O)[O-])OCO2)c1ccccn1`, the “hERG current change (%, negative = inhibition) at 1uM” value rises from 4.06% to 10.1%.

First: O=C(c1cc2ccccc2o1)c1nc2c(n1O)CCCCC2
Second: CCc1nc(SCC(=O)c2ccc(Cl)s2)c2oc3ccccc3c2n1
The “hERG current change (%, negative = inhibition) at 1uM” value of the first is higher: 9.78% for the first, 9.25% for the second.

Compared with `COCCCNC(=O)Cn1c(=O)n(CCCCCC(=O)Nc2ccccc2)c(=O)c2sccc21`, `CCCCOc1ccc(C(=O)NCC(=O)N2CC=C(c3ccccc3)CC2)cc1` is lower in “hERG current change (%, negative = inhibition) at 1uM” value: 14% for the first, 10.7% for the second.

Going from `Cc1ccccc1CN1C2=NCCCN2c2ccccc21.Cl` to `COc1ccc(CN2CCSc3sccc3C2=O)cc1`, the “hERG current change (%, negative = inhibition) at 1uM” value rises from -27.3% to 3.85%.

First: CC1CN(S(=O)(=O)c2ccc(C(=O)NCCCn3ccnc3)cc2)CC(C)O1 (stereo not shown)
Second: CCC(C)N(C)Cc1cccc(C2(O)CCN(S(=O)(=O)c3ccc(F)cc3)CC2)c1 (stereo not shown)
The “hERG current change (%, negative = inhibition) at 1uM” value of the first is higher: 11.7% for the first, -30.8% for the second.

First: CCCOc1cccc(C(=O)NCCNC(=O)c2ccco2)c1
Second: Cc1nnc2ccc(-c3cccc(NC(=O)c4ccco4)c3)nn12
The “hERG current change (%, negative = inhibition) at 1uM” value of the first is higher: 18.6% for the first, 1.54% for the second.

Going from `CCC(C)N(C)Cc1cccc(C2(O)CCN(S(=O)(=O)c3ccc(F)c(C)c3)CC2)c1` (stereo not shown) to `CN1CCNC(=O)C1CC(=O)N1CC=C(c2ccc(F)cc2)CC1` (stereo not shown), the “hERG current change (%, negative = inhibition) at 1uM” value rises from -71.2% to 16.2%.

Compared with `Cc1c(O[C@@H]2O[C@H](CO)[C@@H](O)[C@H](O)[C@H]2O)ccc2c1oc(=O)c1ccccc12`, `Cc1nnc2ccc(-c3cccc(NC(=O)c4ccc(Br)o4)c3)nn12` is lower in “hERG current change (%, negative = inhibition) at 1uM” value: 16.9% for the first, -52.2% for the second.

First: CCc1ccc(Nc2ncc3c(n2)CC(c2ccco2)CC3=O)cc1 (stereo not shown)
Second: Cl.NC(=O)c1ccc(OCCC(O)N2CC=C(c3ccc(F)cc3)CC2)cc1 (stereo not shown)
The “hERG current change (%, negative = inhibition) at 1uM” value of the first is higher: 5.43% for the first, -53% for the second.

Going from `Cn1nccc1C(=O)N1CCN(c2ncccn2)CC1` to `CCN(CC)c1ccc(NC(=O)C2CCC(CNc3c(N4CCCC4)c(=O)c3=O)CC2)c(C)c1` (stereo not shown), the “hERG current change (%, negative = inhibition) at 1uM” value rises from 9.95% to 13.6%.

In the case of `O=C(NCc1ccccc1)c1cccc(S(=O)(=O)NCc2ccccc2)c1`, the “hERG current change (%, negative = inhibition) at 1uM” value was 6.18%.
